# Screening data (PubChem)
# Compounds with a hit are over-represented: about 1.5% of the library has one in this group of screens.
# MenB inh: M. tuberculosis MenB inhibitors, primary screen, biochemical, absorbance; MenB enzyme assay, absorbance read-out; 1,4-dihydroxy-2-naphthoyl-CoA synthase (Mycobacterium tuberculosis (strain ATCC 25618 / …; AID 540299, 2011; actives 0.43% (n = 100,000); inhibition, % (concentration not given with the values); in the data active = inhibition above about 21%, passing the limit was not always enough
# MbtI inh: MbtI salicylate synthase inhibitors, primary screen, biochemical, fluorescence intensity; P9WFX0; purified MbtI enzyme, fluorescence intensity read-out; inhibition, % (no concentration beside the values); actives 0.89% (n = 100,000); in the data active = inhibition mostly above about 56%, no sharp cut-off; inactive = mostly below about 77%
# Target sequence (P9WFX0 whole entry, looked up): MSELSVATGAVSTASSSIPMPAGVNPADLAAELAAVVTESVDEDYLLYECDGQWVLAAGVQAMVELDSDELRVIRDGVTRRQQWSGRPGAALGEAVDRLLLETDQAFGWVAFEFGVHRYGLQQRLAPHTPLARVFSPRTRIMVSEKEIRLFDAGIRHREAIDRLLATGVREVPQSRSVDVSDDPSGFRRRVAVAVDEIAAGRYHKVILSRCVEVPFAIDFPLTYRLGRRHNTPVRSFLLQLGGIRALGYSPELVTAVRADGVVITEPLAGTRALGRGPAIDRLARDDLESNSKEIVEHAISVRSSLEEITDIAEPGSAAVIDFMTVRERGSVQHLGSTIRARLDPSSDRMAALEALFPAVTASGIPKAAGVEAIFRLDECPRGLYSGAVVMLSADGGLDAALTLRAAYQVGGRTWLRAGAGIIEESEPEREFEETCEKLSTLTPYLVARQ
# PV pol inh: poliovirus RdRp elongation inhibitors, primary screen, biochemical, fluorescence polarization, total intensity | Genome polyprotein (Poliovirus type 1 (strain Mahoney)), P03300 | % elongation, % (compound at 16.7 µg/mL) | poliovirus polymerase elongation; active compounds read low | actives 0.66% (n = 150,000) | AID 588519, 2011; in the data active = % elongation below about 90%
# AID504770: growth inhibition of E. coli YBA685, primary screen, V. cholerae RctB inhibitors | AID 504770, 2011 | actives 0.27% (n = 130,000) | E. coli YBA685 rctB-dependent plasmid, OD600 growth, 3 h; active compounds read low | z-score (no concentration beside the values); in the data active = z-score below about -2, passing the limit was not always enough
# Numbers stand for hits; . = inactive; / = not tested or not shown.
SMILES,MenB inh,MbtI inh,PV pol inh,AID504770
COCCCNC(=O)c1cc(-c2cccnc2)nc2ccc(S(=O)(=O)N3CCC(C)CC3)cc12,/,/,47,/
CC(C)N(C)NC(=S)Nc1ccccc1,41,.,.,.
CC(C)N1CCN(S(=O)(=O)c2ccc(Cl)cc2)CC1,.,.,.,.
COC(=O)C1=C(C)NC(=O)C1(NS(=O)(=O)c1ccc(C)cc1)C(F)(F)F (configuration not stated),.,.,.,.
O=S(=O)(c1cccc(-c2nn3c(-c4ccncc4)nnc3s2)c1)N1CCCCC1,.,.,85.0,.
CSc1ccc(CCNC(=O)Nc2cn(C)c(=O)c3ccccc23)cc1,.,.,45,.
Cc1ccc(C(=O)OCC(=O)c2ccccc2)s1,.,.,.,.
CN(C)CCC(=O)c1ccc(Br)cc1,.,69,.,.
O=S(=O)(c1ccc(N2CN(S(=O)(=O)c3ccc(Cl)cc3)c3nc4ccccc4nc32)cc1)N1CCOCC1,.,.,.,.
CCCc1nn2c(=O)cc(COc3ccc(/C=C(\C#N)C(=O)NCc4ccco4)cc3)nc2s1,.,.,.,.
CCOc1ccccc1C(=S)N1CCOCC1,.,74,.,.
COC(=O)/C=C/C(=O)Nc1ccccc1,.,101,.,.
CO[C@@H]1[C@@H](OC(N)=O)[C@@H](O)[C@H](Oc2ccc3c(O)c(NC(=O)c4ccc(O)c(CC=C(C)C)c4)c(=O)oc3c2C)OC1(C)C,.,.,.,.
Cc1sc2ncnc(N)c2c1C,.,.,67,.
CCN1CN=C(Nc2nc(C)c3cc(C)ccc3n2)NC1,.,.,.,.
O=C(CSc1nc(N2CCOCC2)nc(N2CCOCC2)n1)c1ccccc1,.,.,.,.
NC(=O)N1C(=O)C=CC1=O,.,.,/,-8.5
Cc1ccc(C)c(N2CCN(C3CCCCCCC3)CC2)c1,.,.,.,.
CN(C)c1ccc(C(=O)NCCN2C(=O)S/C(=C\c3ccc4c(c3)OCO4)C2=O)cc1,.,.,.,.
CCCOc1ccc(/C=C/C(=O)Nc2sc(C)c(C)c2C(=O)OCC)cc1OC,/,/,73,/
CC(=O)c1ccc(NC(=O)C2=CC(c3cccs3)=NS(=O)(=O)N2C)cc1,/,/,-12,/
O=C1N(Cc2ccccc2)C(c2ccccc2)C1(F)F (configuration not stated),/,.,.,.
Cc1cc(C(=O)CSc2nnc(-c3ccco3)n2C)c(C)n1C1CC1,.,.,.,.
N#Cc1c(N2CCCC2=O)sc2c1CCC2,/,.,.,.
NC(=O)c1ccsc1NC(=O)Cc1ccc(S(=O)(=O)N2CCOCC2)s1,.,.,.,-5.4
SMILES,MenB inh,MbtI inh,PV pol inh,AID504770
CC(=O)Nc1ccccc1N,.,/,.,.
FC(F)(F)c1cccc(Nc2nc3nonc3nc2Nc2ccc(Cl)cc2)c1,/,/,.,/
COCCNC(=S)N1CCC(C(=O)c2ccc(F)cc2)CC1,37,.,.,.
O=C(O)/C=C/c1ccco1,.,.,.,.
N/C(=N\O)c1ccc(O)cc1,.,.,.,.
O=C(Oc1ccccc1C(=S)N1CCOCC1)c1ccccc1,.,.,.,.
CN(C)S(=O)(=O)c1ccc(C(=O)OCC(=O)c2cc3ccccc3o2)cc1,.,.,.,.
O=C(Nc1nnc(C2CC2)s1)c1ccc2ncsc2c1,.,.,.,.
Oc1ccc(-c2nc3ccccc3s2)cc1,.,.,/,-2.3
COc1ccc2cc([C@H](C)C(=O)O)ccc2c1,.,.,.,.
CC(NC(=O)c1ccc(-c2ccccc2)cc1)C(=O)O (configuration not stated),29,.,.,.
CC(C)(C)c1cc(CCC#N)cc(C(C)(C)C)c1O,.,.,.,.
O=C1CN(C(=O)Cc2ccc(F)cc2)C(c2ccc(F)cc2)c2cc(F)ccc2N1 (configuration not stated),/,.,/,/
Cc1c(N=c2c(=O)c3ccccc3c2=O)c(=O)n(-c2ccccc2)n1C,.,.,63,.
CC(Sc1nc(-c2ccccc2)cc(C(F)(F)F)n1)C(=O)NCCCn1ccnc1 (configuration not stated),.,.,.,.
CC(C)(C)c1ccc(-c2cc3ncc(-c4ccccc4)c(N)n3n2)cc1,.,.,.,-2.3
COc1ccc(OC)c(NC(=S)NCCN2CCOCC2)c1,.,.,.,.
O=C(/C=C(\O)c1ccc(Cl)cc1)C(F)(F)F,.,.,.,-4.3
C=CCN(C(=O)CSc1nnc(CC)n2c1cc1oc(C)cc12)c1ccccc1,45,.,.,.
c1ccc2c(c1)Nc1ccccc1S2,.,.,.,.
CC(=O)n1c2ccccc2c2ccccc21,/,/,/,.
O=C1C=CC(=O)N1c1ccccc1OC(F)(F)F,/,/,/,.
CCOC(=O)c1sc(S(C)=O)c2c1CCCC2=O (configuration not stated),.,63,.,.
CC(C)c1ccc(-c2nnn(Cc3cc(=O)n4ccsc4n3)n2)cc1,.,.,.,-2.25
Cc1csc(CC(N)=S)n1,.,98,.,.
SMILES,MenB inh,MbtI inh,PV pol inh,AID504770
CN1CCN(S(=O)(=O)c2ccccc2C(F)(F)F)CC1,.,.,89,.
Cc1ccc2nc(SCC(N)=O)oc2c1,33,.,.,.
CCC(C)N1C(=O)/C(=C\c2cnn(-c3ccccc3)c2)C(=O)NC1=S (configuration not stated),.,80,.,.
O=c1[nH]c(CN2CCN(Cc3ccccc3)CC2)nc2ccccc12,.,.,.,.
Cc1ccccc1NC(=S)N/N=C/c1ccc(O)cc1O,.,.,81,.
Cc1ccc(C)n1CCC(=O)O,.,.,69,.
O=C1CC(Cc2ccccc2)C(=O)N1Cc1ccco1 (configuration not stated),36,.,.,.
N#Cc1c(N2CCCC2)nc(N)c2c(N)nc(N3CCCC3)cc12,.,.,74,.
COc1ccc(C2C(C#N)=C(N)Oc3c2ccc2cccnc32)cc1 (configuration not stated),33,.,.,.
Cc1cccc2nc(CSC(=S)NCc3cccnc3)cn12,/,/,/,-3.7
CC(=O)Nc1c(C(=O)c2ccc(F)cc2)oc2ccccc12,64.0,.,.,.
CCCOc1ccc(-c2nc(NCCN)c3ccccc3n2)cc1,/,/,/,-3.05
C=CCNC(=O)c1cc(-c2ccc(OC)cc2)on1,.,.,.,.
CC(Sc1ncnc2sc3c(c12)CCCC3)C(=O)O (configuration not stated),.,/,.,-3.4
CC(Oc1ccccc1)C(=O)OCc1nnc(-c2ccc(F)cc2)o1 (configuration not stated),.,.,/,.
O=C(Oc1ccc(C=Nc2ccc(F)c(F)c2F)cc1)c1cccnc1,/,.,.,.
CCNc1cc(N)[n+](CC)c2n[nH]c(/N=C/c3cc(Cl)cc(Cl)c3O)c12,.,.,.,.
O=C(c1cnoc1)c1ccccc1O,.,.,83,.
COc1ccc(OCC(=O)NCCO)cc1,34.6,.,.,.
Cc1ccc(CSCC(=O)O)cc1,/,.,/,.
CCCn1nnnc1CSc1nnc(-c2cccs2)n1C1CC1,.,.,.,.
